# Screening results deposited in PubChem BioAssay by National Center for Advancing Translational Sciences (NCATS).
# PI5P4Ka inh: inhibitors of human PI5P4K alpha; P48426; PI5P4Kalpha enzyme, ADP-Glo luminescence, 60 min; hits give low values; max response, %; actives 1.2% (n = 330,000); active = max response of -50% or lower; inconclusive = between -30% and -50%; inactive = -30% or higher; note: value at the top dose of about 77 µM
#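 Compounds were pin-transferred onto PI5P4Kalpha and substrate in HEPES pH 7.4 buffer with EGTA, CHAPS and 5% DMSO. ATP (5 microM final) started the reaction, which ran 60 minutes at room temperature before ADP-Glo detection.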
# HP1b chromo inh: blocks HP1-beta chromodomain binding to methylated histone tails. P83916. actives 0.56% (n = 390,000). Potency, µM (highest dose often 114 µM), actives largely listed as inhibitors. AlphaScreen HP1-beta / biotin-H3K9me3 peptide binding; note: nearly all actives have a fitted effect of over 70% in size
#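 HP1-beta protein (50 nM final) preincubated 30 min at room temperature with biotinylated H3(1-18)K9me3 peptide (50 nM) in PBS pH 7.4, 0.01% Tween-20, then compound added for 30 min. AlphaScreen streptavidin donor/nickel chelate acceptor beads (10 ug/mL final), 30 min dark, luminescence read.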
# G9a inh: G9a (human) methyltransferase inhibition. Q96KQ7. G9a H3K9 monomethylation, AlphaScreen, 2 h. Potency, µM (highest dose often 102 µM), most hits filed as inhibitors. actives 8.8% (n = 350,000). AID 504332; note: nearly all actives have a fitted effect of over 75% in size
#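 AlphaScreen detection with an anti-monomethyl H3K9 antibody quantified product after a 2 h room-temperature reaction containing 500 nM biotinylated H3K9 peptide, 20 µM SAM and 20 nM enzyme, which had been preincubated 15 min with compound.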
# PLK1 PBD block: inhibitors of human PLK1 polo-box domain binding; P53350; Plk1 PBD binding of FITC phosphopeptide, fluorescence polarization; Potency, µM, usual class: inhibitors; actives 2.8% (n = 360,000); AID 720504; note: series mostly up to about 57 µM; nearly all actives have a fitted effect of over 65% in size
# BAZ2B inh: BAZ2B (human) inhibition; Q9UIF8; Potency, µM (top dose mostly 114 µM), most hits filed as inhibitors; actives 4.4% (n = 360,000); AlphaScreen BAZ2B-H3K14Ac peptide displacement; note: nearly all actives have a fitted effect of over 60% in size
#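 BAZ2B 50 nM plus b-H3(5-23)K14Ac 50 nM, PBS pH 7.4/0.01% Tween-20, 30 min RT; compound added (max 110 uM), 30 min RT; streptavidin donor/Ni-chelate acceptor beads 10 ug/mL final, 20 min dark; AlphaScreen read.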
# JMJD2A Tudor inh: blocks the human JMJD2A Tudor domain. O75164. AlphaScreen JMJD2A-Tudor / H3K4me3 peptide binding. Potency, µM (series often up to 114 µM), actives largely listed as inhibitors. actives 4.4% (n = 390,000). AID 504339; note: nearly all actives have a fitted effect of over 50% in size
# Numbers stand for hits; . = inactive; ? = inconclusive; / = not tested or not shown; ! = a repeat was not active; [ ] = dose if it differs, or a comment. The list is not random: actives were taken first. Their share in the collection is about 12%. Unless noted, calls come from the whole dose curve; as a rule, active = well fitted curve in the direction sought with a large enough effect; inconclusive = small, poorly fitted or top-dose-only effect, or another doubt; inactive = no such curve, though single readings can be large; an effect the other way counts as inactive or inconclusive.
SMILES,PI5P4Ka inh,HP1b chromo inh,G9a inh,PLK1 PBD block,BAZ2B inh,JMJD2A Tudor inh
Cc1ccc(OCCSc2nc3ccccc3n2CC(=O)O)cc1,.,.,/,.,.,.
O=C(CN1CC(=O)Oc2ccccc21)OCC(=O)c1ccc(Br)cc1,.,.,/,.,/,20µM
O=C(CCN1CCc2ccccc21)c1ccc2c(c1)OCCO2,?,.,?,?,50µM,?
COc1ccc(CNC(=O)c2cc3ccccn3n2)c(OC)c1,/,.,.,/,?,.
COc1ccc(Cl)cc1C(=O)NNC(=O)C1COc2ccccc2O1 (centres undefined),-60,.,.,24µM,.,22µM
COc1ccc(-n2nc(C(=O)NCC(=O)N3CCOCC3)c3ccccc3c2=O)c(OC)c1,.,.,.,.,.,.
CCCN1C(=O)c2cc(C(=O)Nc3ccc(OC)c(OC)c3)ccc2C1Nc1ccc(OC)c(OC)c1 (centres undefined),.,.,.,.,.,.
COc1ccc(-c2noc(CN3CCC(Cc4ccccc4)CC3)n2)cc1,/,.,.,.,.,.
COc1cc(OC)c2c(-c3ccccc3)cc(=O)oc2c1C(CCN1CCN(c2ccccc2)CC1)c1ccc(N(C)C)cc1 (centres undefined),.,?,?,.,4.47µM,4.47µM
COc1cc2c(cc1OC)C(C(=O)Nc1ccccn1)C(c1cccnc1)N(C)C2=O (centres undefined),.,.,/,.,79.4µM,.
NC(=O)[C@@H]1CCCNc2c(I)cc([N+](=O)[O-])cc2C(=O)N[C@@H](Cc2ccccc2)C(=O)N[C@@H](Cc2cnc[nH]2)C(=O)N1,.,.,8.9µM,.,50µM,?
S=C(NCc1ccccn1)Nc1ccc(Cl)c(Cl)c1,.,.,/,.,.,.
CCOc1ccc(NS(=O)(=O)c2ccc(NC(=O)c3ccccn3)cc2)cc1,.,.,.[12.7 µM],.,.,.
Cc1ccc(CNC(=O)CSc2nc(N3CCCCC3)nc(N3CCCCC3)n2)cc1,.,.,.,27µM,.,.[11.4 µM]
CNC(=O)C1(C(F)(F)F)CC(CCCO)CCCO1 (centres undefined),/,.,/,/,/,.
O=C(N/N=C/c1ccccc1)C(O)c1ccccc1 (centres undefined),.,.,.,.,.,.
Cc1ccc(-c2cc(NC(=O)CCl)n(-c3ccccc3)n2)cc1,.,.,.,27µM,.,79µM
CC(C)(C)c1ccc(S(=O)(=O)c2cnc(SCC(=O)Nc3ccc(F)c(Cl)c3)[nH]c2=O)cc1,/,.,.,/,.,?
COc1ccccc1Cc1nc2ccccc2n1S(=O)(=O)c1ccc(Cl)cc1,.,.,25µM,.,.,.
O=C(Nc1ccc(F)cc1)C1COc2ccccc2O1 (centres undefined),.,.,40µM,.,.,.
Cc1snc(SCC(=O)c2ccc(F)cc2)c1C#N,.,.,.,.,.,.[11.4 µM]
CCCN1CCN(C(=S)Nc2ccccc2C(F)(F)F)CC1,.,.,40µM,.,.,.
O=C(COc1ccccc1)Nc1nnc(-c2ccccc2Cl)o1,.,.,/,.,/,22µM
CN1CCN(C2=C(Cl)C(=O)c3ccccc3C2=O)CC1,.,?,/,9.47µM,/,22.4µM
Cc1cc(=O)oc(C)c1C(=O)NCCNC(=O)c1c(C)cc(=O)oc1C,.,.,.[12.7 µM],.,.,.
SMILES,PI5P4Ka inh,HP1b chromo inh,G9a inh,PLK1 PBD block,BAZ2B inh,JMJD2A Tudor inh
O=C(NNC1=NCCC1)c1cccc(Br)c1,.,.,.[2.33 µM],.,.,.
COC(=O)c1c(C(=O)OC)c(-c2ccc(C)cc2)n2c1CS(=O)(=O)C2,.,.,.,.,.,.
O=[N+]([O-])c1cc(C(F)(F)F)ccc1NC1CCN(Cc2ccccc2)CC1,.,50.1µM,35.5µM,.,25.1µM,35.5µM
C=CCn1c(SCC(=O)Nc2cc(C)on2)nnc1C1COc2ccccc2O1 (centres undefined),.,.,.,.,.,.
COc1ccc([N+](=O)[O-])cc1NCC(=O)Nc1cccc(S(=O)(=O)N2CCCC2)c1,.,.,?,.,.,.
CC(=O)Nc1ccc(SCCN2CC[C@@H](C(C)(C)C)CCC2=O)cc1,.,.,.[2.33 µM],11µM,.,.
C[C@]12CCC(=O)C=C1CCC1C2C(O)C[C@]2(C)C1CC[C@]2(O)C(=O)COC(=O)CCC(=O)O (some centres undefined),/,/,.[2.33 µM],/,/,/
CC1CCN(C(=O)Cn2ncc3c4ccccc4n(Cc4ccc(Cl)cc4)c3c2=O)CC1,/,.,.,/,.,.
S=c1[nH]nc(-c2ccncc2)n1/N=C/C(Cl)=C\c1ccccc1,?,.,/,6.7µM,50.1µM,17.8µM
CCc1nc2ccc(C(=O)NCc3ccc(OC)c(OC)c3)cc2nc1CC,/,.,.,/,.,.
Cc1ccc[n+](-c2nc3ccccc3nc2C(=C=[N-])C#N)c1,.,.,50.1µM!,.,?,.
C=CCn1c(SCC(=O)Nc2ccc(C(=O)O)cc2)nc2sc(C)c(C)c2c1=O,-60.0,.,.,.,.,.
COc1ccc(-c2noc(C3CC(=O)N(c4ccc5c(c4)OCCO5)C3)n2)c(OC)c1 (centres undefined),/,.,.,/,.,.
CCOC(=O)c1ccc(NC(=O)CCCc2nc(-c3cc(OC)c(OC)c(OC)c3)no2)cc1,/,.,.,/,.,.
CC1CCCN(S(=O)(=O)c2ccc(NC(=O)CNC3CCCC3)cc2)C1 (centres undefined),.,.,40µM,.,.,.
O=C(/C=C/c1ccc(Br)cc1)NC(=S)NNC(=O)c1ccco1,-52,.,?,.,.,.
COc1cc(C(=S)N2CCCCC2)ccc1O,/,.,50.1µM,?,.,.
O=C(CSc1nnc2ccccn12)c1ccc2c(c1)OCCO2,.,.,40µM,.,.,.
CCC(C)c1ccc(-n2c(=O)c3ccccc3n3c(=S)[nH]nc23)cc1 (centres undefined),.,.,1.1µM,21µM,.,.
Cc1ccc(NC(=O)COC(=O)c2cc(Cl)ccc2[N+](=O)[O-])c(C)c1,.,.,?,.,.,.
Cc1cc(C)cc(S(=O)(=O)N2CCN(c3nc(-c4cccs4)nc4ccccc34)CC2)c1,/,.,/,/,/,.
CCc1cccc(N2C(=O)N(CC(=O)NCc3cccc(OC)c3OC)c3ccccc3S2(=O)=O)c1,/,.,.,/,.,.
CC(C)N(C(=O)CSc1nnc(Cn2nnc3ccccc32)n1C)C(C)C,.,.,.[12.7 µM],.,.,.
CCc1ccc(C2Sc3ccccc3NC3=C2C(=O)c2ccccc23)cc1 (centres undefined),/,?,10µM,/,/,25µM
CN1CCN(C(=S)NC(=O)c2ccc(Cl)cc2)CC1,-91,?,28µM,27µM,56µM,?
SMILES,PI5P4Ka inh,HP1b chromo inh,G9a inh,PLK1 PBD block,BAZ2B inh,JMJD2A Tudor inh
COc1ccc(/C=C2\SC(=Nc3ccccc3)NC2=O)cc1,/,/,/,/,.,/
COCCCNC(=S)Nc1cccc(S(=O)(=O)NC2=NCCC2)c1,.,.,.,.,.,.
CCOC(=O)C1=C(O)/C(=C\c2ccc(O)c(OCC)c2)N=C1C,.,.,?,.,.,.
CCN1CCN(c2ccc(S(=O)(=O)N3CCCCC3)cc2NC(=O)COc2ccc(Cl)cc2)CC1,.,.,5µM,.,?,?
Cc1ccccc1NC(=O)CNc1ccccc1C(=O)NCc1ccco1,.,.,40µM,.,.,.
COc1cccc(C(NC(C)=O)c2nc(-c3ccoc3)cs2)c1 (centres undefined),.,/,/,.,/,/
